Screens as filed in PubChem.
This excerpt belongs to a sample that is enriched for hits.
LmPK inh = qHTS Assay for Inhibitors of Leishmania Mexicana Pyruvate Kinase (LmPK). Q27686. purified LmPK, Kinase-Glo ATP luminescence, 1 h. Potency, µM (top dose mostly 57.5 µM), actives largely listed as inhibitors. hit rate 0.37% among 290,000. AID 1721, 2009
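Screened at intermediate enzyme activity to detect both inhibitors and activators: LmPK at 0.1 nM, with a 0.5 nM enzyme column as activation reference. PEP 0.5 mM, ADP 0.1 mM; ATP detected by luminescence after 1 h.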
Cycloheximide cs = Cycloheximide Counterscreen for Small Molecule Inhibitors of Shiga Toxin; cell reporter, cycloheximide protein synthesis inhibition counterscreen; max response, %; hit rate 12% among 300,000; in the data active means max response mostly above about 13%, no sharp cut-off; inactive means mostly below about 14%; further: read at 38.3 µM for the half of the compounds with a filed dose
Sm TGR block = qHTS Assay for the Inhibitors of Schistosoma Mansoni Peroxiredoxins; Schistosoma mansoni thioredoxin glutathione reductase (TGR), Q962Y6; purified TGR, DTNB reduction, TNB absorbance 405 nm; hit rate 3% among 360,000; Potency, µM (top dose mostly 114 µM), actives largely listed as inhibitors; further: nearly all actives have a fitted effect of over 60% in size
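TGR 20 nM + NADPH 100 uM (dispensed conc.), cpd preinc 15 min RT; start with NADPH (500 uM addition) then DTNB (15 mM addition). Kinetic TNB absorbance, 405 nm filter. Four-parameter Hill fit across titration.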
Shiga inhibitor = A qHTS for Small Molecule Inhibitors of Shiga Toxin; inhibition, % at 38.7 µM; hit rate 9.2% among 290,000; AID 2315, 2010; Vero cells, Shiga toxin protein synthesis inhibition reporter; in the data active means inhibition mostly above about 28%, no sharp cut-off; inactive means mostly below about 43%
Giardia FBPA inh = qHTS Assay for Inhibitors of Fructose-1,6-bisphosphate Aldolase from Giardia Lamblia; purified Giardia FBPA; Potency, µM (top dose mostly 59.6 µM), most hits filed as inhibitors; hit rate 0.71% among 290,000; AID 2451, 2010; further: nearly all actives have a fitted effect of over 55% in size
Target sequence (A8B2U2 whole entry, looked up): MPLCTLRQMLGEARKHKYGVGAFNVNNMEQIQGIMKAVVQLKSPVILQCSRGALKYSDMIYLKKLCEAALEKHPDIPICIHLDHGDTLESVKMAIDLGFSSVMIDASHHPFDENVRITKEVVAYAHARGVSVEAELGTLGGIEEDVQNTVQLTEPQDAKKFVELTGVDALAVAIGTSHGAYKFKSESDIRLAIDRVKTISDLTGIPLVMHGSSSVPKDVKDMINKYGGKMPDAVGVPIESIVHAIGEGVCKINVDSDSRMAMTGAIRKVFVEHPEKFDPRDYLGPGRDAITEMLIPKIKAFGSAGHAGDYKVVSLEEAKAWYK
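Giardia FBPA (40 nM reagent) was preincubated 10 min at RT with compound (up to 57.5 uM final), then substrate plus GAPDH/TPI/NAD/arsenate coupling system with diaphorase/resazurin was added; resorufin fluorescence (525/598 nm) was read after 20 min.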
TbPYK inhibitor = qHTS of Trypanosoma Brucei Inhibitors. pyruvate kinase (Trypanosoma brucei), Q57TT1. Potency, µM (doses to about 76.8 µM), hits mostly inhibitors. hit rate 0.12% among 410,000. TbPYK enzyme, Kinase-Glo Plus ATP luminescence, 45 min; further: nearly all actives have a fitted effect of over 50% in size
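In this concentration-response screen, enzyme-free wells defined baseline while DMSO plates tracked drift. Each reaction combined TbPYK, substrate, compound and 130 uM ADP for 45 min at room temperature. Kinase-Glo Plus luminescence gave the signal.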
Of the large screens only hits and unclear results are named; the others gave an inactive call; ! = not confirmed by another sample. Unless noted, the call rests on the fitted dose curve; in most records, active means well fitted curve in the direction sought with a large enough effect; inconclusive means small, poorly fitted or top-dose-only effect, or another doubt; inactive means no such curve, though single readings can be large; an effect the other way counts as inactive or inconclusive.

Cc1ccc(C(=O)CSc2n[nH]c(C)n2)cc1	Cycloheximide cs 30, Shiga inhibitor 86, Giardia FBPA inh inconclusive
O=C(NCCCN1CCOCC1)C(=O)N/N=C/c1ccccc1Cl	Cycloheximide cs 19
C=CCn1cnc2c(sc3nc(C)cc(C)c32)c1=O	none
Cc1cc(C)c(Cn2c3ccccc3c3cnn(CC(=O)NCC(C)c4ccccc4)c(=O)c32)c(C)c1 (stereo not drawn)	none (no result: LmPK inh, Cycloheximide cs, Shiga inhibitor, Giardia FBPA inh)
COc1ccc(C(C)=O)cc1COC(=O)CNC(=O)c1ccccc1F	Sm TGR block 8.9µM
Cc1ccc(C(=O)N/C(=C/c2ccco2)C(=O)Nc2cccc(C)c2)cc1	Sm TGR block inconclusive
COc1cccc(NC(=O)CSc2nc3ccccc3nc2N2CCOCC2)c1	Cycloheximide cs 24!
Cc1cc2cc(C(c3nnnn3Cc3ccco3)N3CCc4ccccc43)c(=O)[nH]c2cc1C (stereo not drawn)	Sm TGR block inconclusive, Giardia FBPA inh inconclusive, TbPYK inhibitor inconclusive
Cc1cc(NC(=O)Nc2ccccc2)n(C(C)(C)C)n1	none
S=C(Nc1ccc(Br)cc1)Nc1ccc2c(c1)OCCO2	Cycloheximide cs 58, Shiga inhibitor 103
Cc1ccc(-c2nc(CS(=O)CC(=O)NC3CCCCC3)c(C)o2)cc1 (stereo not drawn)	Sm TGR block 12.6µM (no result: Giardia FBPA inh)
Oc1ccc(/C=N/NC(=S)N2CCOCC2)cc1	Cycloheximide cs 29.6
Cc1ccc(-n2c(O)c(/C=N/NC(=O)c3ccncc3)c(=O)[nH]c2=O)cc1	Sm TGR block inconclusive
Cc1cccc(-n2cc(-c3ccccc3)c3c(NC(C)C)ncnc32)c1	none (no result: LmPK inh, Cycloheximide cs, Shiga inhibitor, Giardia FBPA inh)
CCOC(=O)Cn1ncc(-c2ccccc2)c1N	Cycloheximide cs 29, Shiga inhibitor 68
O=C1CCC(=O)N1CCC(c1ccc(F)cc1)c1ccco1 (stereo not drawn)	Sm TGR block 44.7µM
CC1CCCN(C(=O)CSc2nc3ccccc3o2)C1 (stereo not drawn)	Shiga inhibitor 60.6
COc1cc(/C=C(\C#N)C(=O)Nc2ccc(C)cc2)ccc1OCc1cc(=O)n2nc(C)sc2n1	none (no result: LmPK inh, Cycloheximide cs, Shiga inhibitor, Giardia FBPA inh)
O=C(N/N=C/c1ccccc1)C(=O)N/N=C/c1ccccc1	none
CCSc1ncc(Cl)c(C(=O)N(Cc2ccc(N(C)C)cc2)Cc2ccco2)n1	none (no result: LmPK inh, Cycloheximide cs, Shiga inhibitor, Giardia FBPA inh)
CCCOc1ccc(Cc2c(O)nc(SC)[nH]c2=O)cc1	none
CCOC(=O)C1CCN(C(=O)C2CCC(=O)N(Cc3cccc(C(F)(F)F)c3)C2)CC1 (stereo not drawn)	Cycloheximide cs 13.6 (no result: Giardia FBPA inh)
Cn1c(CCNC(=O)c2ccco2)nc2cc(NC(=O)c3ccccc3)ccc21	Cycloheximide cs 36.2, Shiga inhibitor 80.1 (no result: Giardia FBPA inh)
COCCn1c(SCC(=O)Nc2ccccc2)nnc1-c1ccoc1C	none
Cn1ccc2cc(S(=O)(=O)N3CCCN(C(=O)Nc4ccccc4Br)CC3)ccc21	none (no result: LmPK inh, Cycloheximide cs, Shiga inhibitor, Giardia FBPA inh)
Cc1cccc(C(=O)NCC(=O)OCC(=O)c2cc(C)n(CC3CCCO3)c2C)c1 (stereo not drawn)	Cycloheximide cs 48, Shiga inhibitor 89
Cc1ccc(F)c(C2C3C=CCCC3(C)C(=O)N2Cc2ccccc2)c1 (stereo not drawn)	none (no result: LmPK inh, Sm TGR block, TbPYK inhibitor)
O=C(Nc1ccc(F)cc1F)c1ccc(-n2cnc3cccnc32)cc1	none (no result: LmPK inh, Cycloheximide cs, Shiga inhibitor, Giardia FBPA inh)
Cc1ccccc1C(=O)Nc1cccc(C(=O)N/N=C/c2ccc3c(c2)OCO3)c1	Cycloheximide cs 20, Shiga inhibitor 55
Oc1oc(-c2ccccc2)nc1C=NCc1ccccc1	Cycloheximide cs 61, Shiga inhibitor 119
COCCn1c(SCC(=O)Nc2cc(C)on2)nc2c(c1=O)SCC2	none (no result: Giardia FBPA inh)
Cc1cccc(NC(=O)Cc2noc3ccccc23)c1C	Shiga inhibitor 34.2
O=C(Nc1ccc2c(c1)OCCO2)C(=O)c1c[nH]c2ccccc12	Shiga inhibitor 20.8 (no result: Giardia FBPA inh)
O=C(CC1C(=O)NCCN1Cc1ccc(F)c(F)c1)NCCn1cccn1 (stereo not drawn)	Sm TGR block 45µM
COc1ccc2oc(C(=O)NC3CCCCC3)c(C)c2c1	Cycloheximide cs 47, Shiga inhibitor 114 (no result: Giardia FBPA inh)
C=CCNC(=O)c1ccc(Cn2cc(C(F)(F)F)ccc2=O)cc1	none
COc1ccc(CN2CCN(Cc3c[nH]c4ccccc34)CC2)cc1OC	none (no result: LmPK inh, Cycloheximide cs, Sm TGR block, Shiga inhibitor, Giardia FBPA inh)
